This note sets out measurements from PubChem BioAssay (NCATS).

Values without a mark were called inactive. No rule for the calls is given here.
Potency is read from the fitted curve at half-maximal effect.

For the assay, the system named is HIV-1 nucleocapsid protein NCp7 (binding to TG oligonucleotide). The assay can be described thus: HIV Nucleocapsid (AID 346).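 Also: potency is for inhibitors that block NC binding and lower polarization.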 The following applies: HIV-1 NC / fluorescein-TGTGTGTG probe, fluorescence polarization. On the procedure: NCGC Assay Overview: HIV-1 nucleocapsid protein (HIV-1 NC) is a small (6.5 kDa) basic zinc-finger protein which participates in packaging of viral genomic RNA. The spacing and metal-chelating residues (3 Cys, 1 His) of the Cys-X2-Cys-X4-His-X4-Cys Zn fingers are conserved among all known retroviruses (J. Med. Chem. 1998, 41, 1371-1381). HIV-1 NC was assayed for its binding to the consensus sequence single-stranded 5'-TGTGTGTG. […] High salt was included to increase the stringency of binding and inhibitor screen. Reducing agents and zinc were present to stabilize the nucleocapsid zinc-finger protein.
NCGC Assay Protocol Summary: Buffer. Hepes pH 7.5, 250mM NaCl, 1uM ZnCl2. 0.004% polyethylene glycol 20000. TCEP (100 uM) and 2-Mercaptoethanol (5 mM), added fresh the day of the experiment. Reagents/Controls. 10 nM TG4xF only in columns 3 and 4 as negative control. 10 nM TG4xF/100 nM HIV-1 NC in columns 1, 2, 5-48. Titration of control compound NSC-13778 (from 20 mM, then 1:2) pin-transferred to column 2. Assay Steps. Two uL of reagents were dispensed to 1536-well Kalypsys black plates. The plates were centrifuged for 1 min at 1000 rpm. Compounds and controls (20 nL) were transferred via Kalypsys PinTool. The plates were incubated for 1 hr at room temperature, and then read on ViewLux (Perkin-Elmer). High-throughput CCD imager using fluorescein polarization filter set and 45 seconds exposure time.
For orientation: In fluorescence polarisation assays a small probe gives low polarisation when free and higher when bound to something large.
With `N#CCCn1c(=O)c(-c2ccccc2)nc2cnc(N3CCOCC3)nc21`, the Potency is above 20 µM.
For `Clc1ccccc1-c1nc(NCc2cccs2)c2ccccc2n1` the value was above 20 µM; for `COc1ccc2[nH]cc(CCNc3cc(-c4ccoc4)ncn3)c2c1`, above 20 µM.
For `O=C(c1cnccn1)N1CCC2(CCN(Cc3ccccc3)CC2)CC1` the value was above 20 µM; for `FC(F)(F)c1ccccc1-c1cncnc1-n1ccnc1`, above 20 µM.
For `N#Cc1ccc(CN2CCCC3(CCN(C(=O)c4cc(C(F)(F)F)cc(C(F)(F)F)c4)CC3)C2)cc1` the value was above 20 µM.
Consider `N#Cc1ccc(CN2CCC3(CC2)CCN(C(=O)c2ccncc2)CC3)cc1`, for which the Potency is above 20 µM.
The same measure for `COc1ccc(Oc2ncc3nc(-c4ccc(Cl)cc4)c(=O)n(C4CC4)c3n2)cc1`: above 20 µM; for `CN1CCN(c2ncc3nc(-c4ccccc4)c(=O)n(CCc4ccccc4)c3n2)CC1`: above 20 µM.
In the case of `COc1ccc(-c2nc3cnc(OC)nc3n(Cc3cccc(OC)c3)c2=O)cc1`, the Potency was above 20 µM.
Regarding `O=c1c(-c2cc(F)cc(F)c2)nc2cnc(Oc3ccccc3)nc2n1C[C@H]1CCCO1`, the Potency is above 20 µM.
For `N#CCCn1c(=O)c(-c2cccs2)nc2cnc(Oc3cccc(Cl)c3)nc21` the value was above 4 µM.
In the case of `COc1ccc(-n2c(=O)c(C)nc3cnc(Nc4ccccc4)nc32)cc1`, the Potency was above 20 µM.
For `CN1CCCC2(CCN(C(=O)c3cnccn3)CC2)C1` the value was above 20 µM; for `CN(C)C(=O)c1ccc(-c2nccc(NCc3ccccc3)n2)cc1`, above 20 µM.
Consider `COCCn1c(=O)c(-c2cccc(C#N)c2)nc2cnc(N3CCOCC3)nc21`, for which the Potency was above 20 µM.
With `Cc1noc(C)c1C(=O)N1CCC2(CCCN(C(=O)Nc3ccccc3)C2)CC1`, the Potency is above 20 µM.
For `CN(C)c1ccc(-c2nc(N3CCNCC3)c3ccccc3n2)cc1` the value was above 20 µM; for `O=C(c1cnccn1)N1CCC2(CCCN(Cc3ccccc3)C2)CC1`, above 20 µM; for `COC(=O)N1CCC2(CCN(C(=O)NC(C)C)CC2)CC1`, above 20 µM.
For `COc1ccc(-n2c(=O)c(-c3cccc(C#N)c3)nc3cnc(N4CCNCC4)nc32)cc1` the value was above 20 µM; for `COc1cccc(Cn2c(=O)c(C)nc3cnc(Nc4ccccc4)nc32)c1`, above 4 µM; for `c1cncc(-c2nccc(-n3ccnc3)n2)c1`, above 20 µM.
For `Cn1c(=O)cnc2cnc(Nc3ccccc3)nc21` the value was above 4 µM.
Regarding `O=C(Nc1ccccc1)N1CCC2(CC1)CCN(C(=O)c1cnccn1)CC2`, the Potency is above 20 µM.
For `COc1ncc2nc(-c3ccccc3)c(=O)n(C3CC3)c2n1` the value was above 20 µM; for `CC(C)NC(=O)N1CCC2(CC1)CCN(C(=O)c1csnn1)CC2`, above 20 µM; for `Cn1c(=O)c(-c2cccc(Cl)c2)nc2cncnc21`, above 20 µM.
For `Cc1noc(C)c1C(=O)N1CCC[C@@]2(CCN(C(=O)Nc3ccccc3)C2)C1` the value was above 20 µM.
For `COCC(=O)N1CCC2(CC1)CCN(c1ccccc1)CC2` the value was above 20 µM.
Turning to `CCNc1ncc2nc(C)c(=O)n(C)c2n1`, the Potency is above 20 µM.
Regarding `COc1ccc(CNc2nc(-c3cccc(NS(C)(=O)=O)c3)nc3ccccc23)c(OC)c1`, the Potency was above 20 µM.
For `CN(C)c1ncc2nc(-c3cccc(C#N)c3)c(=O)n(C)c2n1` the value was above 20 µM; for `COc1ccc(-n2c(=O)c(CCc3ccccc3)nc3cncnc32)cc1`, above 20 µM.
The same measure for `COc1ccccc1-c1cc(NCc2ccccc2)ncn1`: above 20 µM; for `COc1ccc(CNc2ncncc2-c2ccccc2C(F)(F)F)c(OC)c1`: above 20 µM; for `CN1CCN(c2ncc3nc(-c4cccc(C#N)c4)c(=O)n(CCc4ccccc4)c3n2)CC1`: above 20 µM.
For `CCNc1ncc2nc(-c3ccc(F)cc3)c(=O)n(CCC#N)c2n1` the value was above 4 µM; for `COC(=O)N1CCC2(CC1)CCN(C(c1ccccc1)c1ccccc1)CC2`, above 20 µM.
As for `CN(C)c1nc(-c2ccoc2)nc2ccccc12`, the Potency was above 20 µM.
